High-throughput results as filed in PubChem.
Rows were chosen to be rich in hits. Some 5.7% of all compounds tested hit in one or more screens of this group.
NPSR antagonist: qHTS Assay for Antagonists of the Neuropeptide S Receptor: cAMP Signal Transduction; Q6W5P4; CHO-NPSR cells, cAMP TR-FRET, antagonist mode; Potency, µM (top dose mostly 38.3 µM), most hits filed as inhibitors; actives 1% (n = 220,000); AID 1461, 2008; further: nearly all actives have a fitted effect of over 50% in size
Gal4-VP16 FLuc: VP16 counterscreen qHTS for inhibitors of ROR gamma transcriptional activity; Drosophila S2 Gal4-VP16 UAS-luciferase, luminescence, 20 h; Potency, µM (titrated, usually from 53.6 µM), actives largely listed as inhibitors; actives 3.5% (n = 310,000);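 further: Gal4-VP16 expression switched on by copper sulfate through the metallothionein promoter; nearly all actives have a fitted effect of over 50% in size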
B2AR arrestin: qHTS assay of beta-arrestin-biased ligands of beta2-adrenergic receptor | beta-arrestin recruitment to beta2AR, cell-based reporter | Potency, µM (top dose mostly 46.1 µM), most hits filed as activators | actives 0.02% (n = 330,000) | AID 492947, 2010; further: nearly all actives have a fitted effect of over 65% in size
RORg inh: qHTS for inhibitors of ROR gamma transcriptional activity; Potency, µM (titrated, usually from 53.6 µM), hits mostly inhibitors; Nuclear receptor ROR-gamma (Mus musculus), P51450; actives 5.4% (n = 310,000); Drosophila S2 Gal4-RORgamma UAS-luciferase reporter, 20 h; further: nearly all actives have a fitted effect of over 60% in size
Target sequence (P51450 whole entry, looked up, the tested form may be a part): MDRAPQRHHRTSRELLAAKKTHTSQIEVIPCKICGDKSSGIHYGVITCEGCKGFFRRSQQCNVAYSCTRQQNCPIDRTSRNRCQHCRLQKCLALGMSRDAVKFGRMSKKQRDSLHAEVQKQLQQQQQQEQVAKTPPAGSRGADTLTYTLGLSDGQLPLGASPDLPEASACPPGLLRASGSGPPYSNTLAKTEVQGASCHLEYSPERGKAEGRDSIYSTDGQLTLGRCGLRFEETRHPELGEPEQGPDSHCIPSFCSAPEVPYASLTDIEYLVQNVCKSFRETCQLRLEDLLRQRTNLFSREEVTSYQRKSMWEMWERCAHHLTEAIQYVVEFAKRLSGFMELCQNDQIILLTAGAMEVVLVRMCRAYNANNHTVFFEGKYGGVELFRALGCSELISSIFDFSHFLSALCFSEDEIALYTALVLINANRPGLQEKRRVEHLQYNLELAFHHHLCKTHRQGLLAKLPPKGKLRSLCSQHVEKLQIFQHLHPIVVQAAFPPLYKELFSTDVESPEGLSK
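ROR gamma transcriptional activity was tracked as Gal4-UAS luciferase output in stably transfected Drosophila Schneider cells, with compound added 1 hr before 700 uM copper sulfate induction and a 20 hr ambient-temperature incubation.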
Of the large screens only hits and unclear results are named; the others gave an inactive call. The call rests on the fitted dose curve; in most records, active means well fitted curve in the direction sought with a large enough effect; inconclusive means small, poorly fitted or top-dose-only effect, or another doubt; inactive means no such curve, though single readings can be large; an effect the other way counts as inactive or inconclusive.

COc1ccc(C(=O)NC(=S)N2C[C@H]3C[C@H](C2)c2cccc(=O)n2C3)cc1	RORg inh inconclusive (no result: NPSR antagonist)
Cc1cccc(-n2c(C)nc3ccccc3c2=O)c1C	none
C[C@@]12CC3CC(N)(C1)C[C@@](C)(C3)C2	none (no result: NPSR antagonist, B2AR arrestin)
COc1cc2c(cc1OC)C(C)NCC2 (centres undefined)	none (no result: NPSR antagonist)
Cc1nc2c(=O)n(C)c(=O)nc-2n(C)n1	NPSR antagonist inconclusive, Gal4-VP16 FLuc 3.5µM, RORg inh inconclusive
COc1ccc(/C=C/C(=O)NC(=S)N2C[C@H]3C[C@H](C2)c2cccc(=O)n2C3)cc1	none (no result: NPSR antagonist)
CC[C@@H]1CN2CCc3cc(OC)c(OC)cc3[C@H]2C[C@@H]1C[C@H]1NCCc2cc(OC)c(OC)cc21	Gal4-VP16 FLuc inconclusive, RORg inh 0.56µM (no result: NPSR antagonist, B2AR arrestin)
Cc1cccc(-n2c(C)n[nH]c2=S)c1C	Gal4-VP16 FLuc inconclusive, RORg inh 16µM (no result: B2AR arrestin)
CC1CCCCC1n1c(-c2cccnc2)n[nH]c1=S (centres undefined)	Gal4-VP16 FLuc inconclusive, RORg inh 10µM
O=C(/C=C/c1ccc(Br)cc1)NC(=S)N1C[C@H]2C[C@H](C1)c1cccc(=O)n1C2	RORg inh 18µM (no result: NPSR antagonist)
CCC1C2CC3C4N(C)c5ccccc5[C@]45CC(C2C5O)N3C1O (some centres undefined)	none (no result: NPSR antagonist, B2AR arrestin)
O=c1c2ccccc2[se]n1-c1ccccc1	NPSR antagonist inconclusive, Gal4-VP16 FLuc 11µM, RORg inh 10µM
CC(C)c1oc(=O)cc2c1[C@@H](O)[C@H]1OC(=O)[C@@]3(C)CC[C@@H](O)[C@@]2(C)C13 (some centres undefined)	Gal4-VP16 FLuc 5µM, RORg inh 20µM
CC(=O)O[C@H]1C(=O)[C@@]2(C)C([C@H](OC(=O)c3ccccc3)[C@]3(O)C[C@H](OC(=O)[C@H](O)[C@@H](NC(=O)Cc4ccccc4)c4ccccc4)C(C)=C1C3(C)C)[C@]1(OC(C)=O)CO[C@@H]1C[C@@H]2O (some centres undefined)	Gal4-VP16 FLuc 13µM, RORg inh inconclusive (no result: NPSR antagonist)
CC(=O)Oc1ccc(/C=C/c2cc(OC(C)=O)cc(OC(C)=O)c2)cc1	Gal4-VP16 FLuc inconclusive, RORg inh 4µM (no result: NPSR antagonist, B2AR arrestin)
Cc1cc(C(=O)CN2C(=O)c3ccccc3C2=O)c(C)n1C1CC1	Gal4-VP16 FLuc 16µM
CCCCn1nc(C)c(C(=O)O)c1Cl	none
c1ccc(-c2ccccc2)cc1	none (no result: NPSR antagonist, B2AR arrestin)
COc1ccccc1NC(=O)COC(=O)c1cc(C)n(C2CC2)c1C	none (no result: NPSR antagonist, Gal4-VP16 FLuc, RORg inh)
CC(C)CON=O	none (no result: NPSR antagonist, B2AR arrestin)
CN1CC[C@@]2(c3cccc(O)c3)Cc3nc4ccccc4cc3C[C@H]2C1	none (no result: NPSR antagonist, B2AR arrestin)
COc1ccc(C(=O)C2CCCN(C3CSCCSC3)C2)c(C)c1 (centres undefined)	RORg inh 10µM
CC1(C)C[C@H]2C=C(C=O)[C@]3(C=O)C[C@]3(C)[C@H]2C1	NPSR antagonist 13µM, Gal4-VP16 FLuc 1.1µM, RORg inh 1.4µM
O=C(/C=C/c1ccc(Cl)cc1)NC(=S)N1C[C@H]2C[C@H](C1)c1cccc(=O)n1C2	RORg inh 13µM (no result: NPSR antagonist)
CN(C)c1ccc(/C=C/[N+](=O)[O-])cc1	Gal4-VP16 FLuc 13µM, RORg inh 11µM
CC12CCC3C4CCC(=O)C(O)=C4CCC3C1CCC2OC(=O)CCC1CCCC1 (centres undefined)	none (no result: NPSR antagonist, B2AR arrestin)
Cc1ccc(-n2sc3ccccc3c2=O)cc1	NPSR antagonist inconclusive, Gal4-VP16 FLuc 1.6µM, RORg inh 5µM
c1ccc(CN2CCC3(CCNCC3)CC2)cc1	none (no result: NPSR antagonist, B2AR arrestin)
CC(=O)O[C@@]12CO[C@@H]1C[C@H](O)[C@@]1(C)C(=O)[C@H](O)C3=C(C)[C@@H](OC(=O)[C@H](O)[C@@H](NC(=O)c4ccccc4)c4ccccc4)C[C@@](O)([C@@H](OC(=O)c4ccccc4)C12)C3(C)C (some centres undefined)	Gal4-VP16 FLuc inconclusive, RORg inh inconclusive (no result: NPSR antagonist)
O=C(Nc1ccccc1)c1ccccc1I	none (no result: NPSR antagonist, B2AR arrestin)
CCCCn1c(-c2nn(C)cc2Cl)n[nH]c1=S	Gal4-VP16 FLuc inconclusive, RORg inh 13µM
O=C1c2ccccc2C(=O)C1C(=O)C(c1ccccc1)c1ccccc1	none (no result: NPSR antagonist, B2AR arrestin)
COc1ccc(-c2nc3ccccc3c(=O)n2-c2ccc(OC)cc2)cc1	none
CCOC(=O)C1OC1(C)c1ccccc1 (centres undefined)	none (no result: NPSR antagonist, B2AR arrestin)
CN1CCN(c2ccc([N+](=O)[O-])c3no[n+]([O-])c23)CC1	NPSR antagonist 10µM, Gal4-VP16 FLuc 5.6µM, RORg inh 1.3µM
O=C(Nc1ccc(Br)cc1C(=O)O)c1ccc2c(c1)C(=O)N(Cc1ccccc1)C2=O	Gal4-VP16 FLuc inconclusive, RORg inh 10µM (no result: NPSR antagonist)
[Hg+][c]1ccccc1	Gal4-VP16 FLuc 2.8µM, RORg inh inconclusive (no result: NPSR antagonist, B2AR arrestin)
CN(C)c1ccc(C(=O)c2ccc(N(C)C)cc2)cc1	none
COc1cc2[nH]c(=S)n(-c3ccccc3)c(=O)c2cc1OC	RORg inh 4µM
O=C1NC(=O)N(Cc2ccccc2)C(=O)/C1=C/c1cnc(-c2ccccc2)nc1	NPSR antagonist 10µM
CN(Cc1ccc(OC(F)F)cc1)Cc1nc2c(Br)cc(Br)cc2c(=O)[nH]1	Gal4-VP16 FLuc 13µM, RORg inh 3.2µM
CC1N(P(=O)(c2ccccc2)c2ccccc2)CC(O)(c2ccccc2)CC12CC2 (centres undefined)	none (no result: NPSR antagonist, B2AR arrestin)
Cc1ccc2nc(N3CCN(C)CC3)[nH]c2c1	none
CC1Oc2cc3c(-c4c(O)cc(O)c5c(O)c6c(cc45)OC(C)C(C)C6=O)c(O)cc(O)c3c(O)c2C(=O)C1C (centres undefined)	NPSR antagonist inconclusive, Gal4-VP16 FLuc inconclusive, RORg inh 4µM
C/C(=C\c1ccc(N(C)C)cc1)[N+](=O)[O-]	Gal4-VP16 FLuc 22µM, RORg inh 7.1µM
Cc1ccc(-c2cn3c(=S)[nH]nc3s2)cc1	Gal4-VP16 FLuc inconclusive, RORg inh 2.8µM
Cc1ccc(/C=C/C(=O)C2C(=O)c3ccccc3C2=O)cc1	Gal4-VP16 FLuc inconclusive, RORg inh 6.3µM
CC(C)c1oc(=O)cc2c1[C@@H](O)[C@H]1OC(=O)[C@@]3(C)C[C@@H](O)[C@@H](O)[C@@]2(C)C13 (some centres undefined)	none
CC(C)[C@]12O[C@H]1[C@@H]1O[C@]13[C@]1(O[C@H]1C[C@H]1C4=C(CC[C@@]13C)C(=O)OC4)[C@@H]2O	Gal4-VP16 FLuc 0.4µM, RORg inh 0.32µM
CC[C@@H]1CN2CCc3cc(OC)c(OC)cc3[C@@H]2C[C@@H]1C[C@H]1NCCc2cc(OC)c(OC)cc21	RORg inh 1.1µM (no result: NPSR antagonist, B2AR arrestin)
O=c1c2ccccc2nc(-c2ccccc2)n1-c1ccccc1	none
ClC(Cl)Br	none (no result: NPSR antagonist, B2AR arrestin)
CN1CSC(=S)N(C)C1	Gal4-VP16 FLuc 11µM, RORg inh 10µM (no result: B2AR arrestin)
COc1cc2[nH]c(=O)n(-c3ccc(C)cc3)c(=O)c2cc1OC	none
CN1CCN(c2ccc(S(C)(=O)=O)cc2[N+](=O)[O-])CC1	none
CCOc1ccc(-c2nc3ccc(-c4nc5ccc(N6CCN(C)CC6)cc5[nH]4)cc3[nH]2)cc1	Gal4-VP16 FLuc inconclusive, RORg inh 2.2µM (no result: NPSR antagonist, B2AR arrestin)
CCCOCCN(C(=O)CCl)c1c(CC)cccc1CC	none (no result: NPSR antagonist, B2AR arrestin)
